The full ranking holds about 33,000 sequences; the median of “E-score (-0.5 to 0.5)” is about -0.0059, and the highest 2% start at about 0.26. What follows is part of a selection rich in the highest values, with near analogues and random picks from the rest.
The sequences below were run against T1, Cin5 (UniProt P40917) (assay: PBM E-score (8-mer binding enrichment) (E-score (-0.5 to 0.5)); higher = stronger / more preferred TF binding). Details: protein concentration: 100 nM; construct: GST-full length.
T1 sequence: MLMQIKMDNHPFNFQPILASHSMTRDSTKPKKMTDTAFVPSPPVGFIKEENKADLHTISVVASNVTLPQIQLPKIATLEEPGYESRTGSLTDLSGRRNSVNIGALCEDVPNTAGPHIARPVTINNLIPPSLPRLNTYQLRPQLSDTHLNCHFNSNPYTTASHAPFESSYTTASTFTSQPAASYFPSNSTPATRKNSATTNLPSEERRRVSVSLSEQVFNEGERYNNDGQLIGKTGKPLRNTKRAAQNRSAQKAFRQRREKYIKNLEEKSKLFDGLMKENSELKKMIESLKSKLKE
Description: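 Universal 'all 10-mer' protein binding microarrays (Agilent AMADID 015681) probed with GST-tagged S. cerevisiae TFs (full-length or DBD) made by in vitro transcription/translation (PURExpress), about 100-200 nM. Bound TF was detected with fluorescent anti-GST. Each ungapped 8-mer (which stands for itself and its reverse complement) is scored by the PBM enrichment score (E-score), a modified Wilcoxon-Mann-Whitney statistic from -0.5 to +0.5, computed with the Universal PBM Analysis Suite. Scale: above 0.35 generally sequence-specific binding.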

Sequence	PBM E-score
AATTAATG	0.221
GACAGACA	0.16
AACGATAT	0.285
ATCGTAAA	0.0952
ATCCCTAA	-0.19
CGTAGTCA	-0.015
CCTAACCC	-0.302
CGAGAGCC	-0.163
ACGAATTA	0.0396
CTGATGTC	0.184
GGCGCGGA	-0.189
ATCCGCGC	-0.0165
CTCGACGC	0.0204
CGGTAACG	-0.0557
TCACCAGA	-0.144
AACCCCCC	-0.468
AAGGGTAC	-0.137
GTAATCGA	0.275
TAGATCAA	0.0289
CCCCGGGA	0.0124
AAATTATG	0.24
CAGTGCCG	-0.0996

Sequence	PBM E-score
AAAAAACA	0.284
GATATGGA	0.244
AATCTACC	0.138
AATTATTA	0.242
CTACATAA	0.0697
CAATCCTC	-0.129
ATTAGATA	0.301
ACATAAAG	0.00631
CTTGTTTC	0.0494
ATCGATTA	0.248
GCCCAATA	0.0485
CGGAACAA	0.302
ATTATAAT	0.265
AGTTACTC	0.0474
CGTGATTA	0.273
AAATAGAT	0.297
ATCTCGCC	0.0516
AACTATAC	0.0815
GCTATGTA	-0.0403
AAGCACTC	-0.0467
CATAGCCC	-0.222
ATAGTTGA	0.121

Sequence	PBM E-score
ACAGACAC	-0.0499
AACGCGCA	0.0734
TCCCAGAA	-0.129
ACTATTAC	0.224
AATAAATG	0.269
ACAATCAG	0.134
CAAATTAA	0.191
AGATGGAA	0.167
GCATTACA	0.167
TTATTAAA	0.278
ACTACCAC	0.017
ACCGTAAT	0.223
TGTAAACA	0.0928
GTTACGTA	0.305
AAAGCGCA	-0.0252
TAATAGTA	0.228
TAGATGCA	0.0348
GTGAGGAA	-0.138
GAATCCAA	0.0873
CAATACAC	0.00745
ATACTAAA	0.265
AGAAACCA	0.123

Sequence	PBM E-score
ATGTTTTC	0.121
ATTAATCA	0.263
ATGATAGG	-0.0261
ATGACATA	0.296
ATTAATGA	0.29
ATGTGAGC	-0.0106
ATTGTCGC	0.0313
CTGGTTTC	0.0335
GACTTGAC	-0.208
ACAACCTA	0.0123
GTCTGAAC	-0.16
CTATTACC	-0.0809
TAATGGAA	0.281
CTAAAGTA	-0.0582
AATTGGGT	0.319
ACTTTTAA	0.0259
AAAGACGA	0.036
AACTATAA	0.195
ATTAGTTG	0.241
AAGAAGTG	0.015

From the supplement of paper PMC3334620
